# Measured values: the supplement of paper PMC7411054
# Key:
# Test in all cases: lowest phenotypically active concentration; higher = less potent
# Details in all cases: treatment time: 24 h
# HepG2-CANX-COX4 = tested on: HepG2-CANX-COX4
# Procedure, shortened: (§1)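 The reporter lines, fifteen in total and built by gene editing in A549, HepG2 and WPMY1 cells, used BFP for segmentation alongside GFP and RFP/FusionRed markers. Each was treated at 0.3, 1, 3 or 9 µM for 24 h in four wells and then imaged live, with live-cell features normalised to solvent control wells. Deviation meant ≥3 of 4 wells beyond the 95th percentile of control Euclidean distances; reproducibility meant a median replicate Pearson correlation above the 95th percentile of non-replicates. Only conditions meeting both were scored as phenotypically active.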
# HepG2-GM130-SQSTM1 = tested on: HepG2-GM130-SQSTM1
# Procedure, shortened: as §1
# HepG2-TP53BP1-CLTA = tested on: HepG2-TP53BP1-CLTA
# Procedure, shortened: as §1
# HepG2-TUBA1B-RELA = tested on: HepG2-TUBA1B-RELA
# Procedure, shortened: as §1
# WPMY1-ACTB-RAB5A = tested on: WPMY1-ACTB-RAB5A
# Procedure, shortened: as §1
# WPMY1-CANX-COX4 = tested on: WPMY1-CANX-COX4
# Procedure, shortened: as §1
# WPMY1-TP53BP1-CLTA = tested on: WPMY1-TP53BP1-CLTA
# Procedure, shortened: as §1
# WPMY1-TUBA1B-RELA = tested on: WPMY1-TUBA1B-RELA
# Procedure, shortened: as §1
Compound,lowest phenotypically active concentration (HepG2-CANX-COX4),lowest phenotypically active concentration (HepG2-GM130-SQSTM1),lowest phenotypically active concentration (HepG2-TP53BP1-CLTA),lowest phenotypically active concentration (HepG2-TUBA1B-RELA),lowest phenotypically active concentration (WPMY1-ACTB-RAB5A),lowest phenotypically active concentration (WPMY1-CANX-COX4),lowest phenotypically active concentration (WPMY1-TP53BP1-CLTA),lowest phenotypically active concentration (WPMY1-TUBA1B-RELA)
O=C(NCCN1CCC(n2c(=O)[nH]c3ccccc32)CC1)c1cc2cc(F)ccc2[nH]1,9 µM,9 µM,9 µM,9 µM,9 µM,9 µM,9 µM,9 µM
CN1CCN(c2ccc(-c3cccc(CN4CCOCC4)c3)cc2NC(=O)c2c[nH]c(=O)cc2C(F)(F)F)CC1,–,9 µM,9 µM,9 µM,–,9 µM,9 µM,9 µM
O=C(CCCN1CCC(O)(c2ccc(Cl)cc2)CC1)c1ccc(F)cc1 [haloperidol],–,9 µM,9 µM,9 µM,–,–,–,–
CN1C(=O)/C(=C2/Nc3ccccc3/C2=N/O)c2ccc(Br)cc21,3 µM,–,–,–,1 µM,9 µM,–,–
CN(C)CCCN1c2ccccc2CCc2ccc(Cl)cc21 [clomipramine],–,–,9 µM,9 µM,9 µM,9 µM,9 µM,9 µM
COc1cc(NC(=O)c2cccc(-n3cc(NC(=O)Nc4cccc(C)c4)cn3)c2)cc(OC)c1OC,–,–,–,–,–,–,–,9 µM
CNCCCN1c2ccccc2CCc2ccccc21 [desipramine],–,–,–,9 µM,9 µM,–,–,9 µM
CC(=O)O[C@@H]1C[C@H]2C(C)(C)C(=O)C=C[C@]2(C)[C@H]2CC[C@@]3(C)[C@H](c4ccoc4)OC(=O)[C@H]4O[C@]43[C@@]21C [gedunin],1 µM,9 µM,3 µM,9 µM,3 µM,9 µM,–,–
CCOC(=O)c1c(CSc2ccccc2)n(C)c2cc(Br)c(O)c(CN(C)C)c12 [arbidol],9 µM,9 µM,9 µM,9 µM,–,–,–,–
NC(=O)C(c1ccccc1)(c1ccccc1)[C@@H]1CCN(CCc2ccc3c(c2)CCO3)C1 [darifenacin],9 µM,9 µM,9 µM,–,–,–,9 µM,–
CNCCCC12CCC(c3ccccc31)c1ccccc12 [maprotiline],–,9 µM,9 µM,3 µM,9 µM,9 µM,9 µM,9 µM
CC(=O)Nc1ccc(NC(=S)NC(=O)c2ccc(C(C)(C)C)cc2)cc1 [Tenovin-1],3 µM,–,9 µM,3 µM,≤ 0.3 µM,9 µM,1 µM,1 µM
CN(C)CCCN1c2ccccc2Sc2ccc(C(F)(F)F)cc21 [triflupromazine],–,–,–,9 µM,9 µM,9 µM,–,9 µM
CC(CN(C)C)CN1c2ccccc2Sc2ccccc21.CC(CN(C)C)CN1c2ccccc2Sc2ccccc21 (stereo not given) [alimemazine],–,9 µM,9 µM,9 µM,9 µM,–,–,9 µM
"CCCCCCCCCCCCC/C=C/[C@@H](O)[C@H](CO)N(C)C [N,N-Dimethylsphingosine]",3 µM,9 µM,3 µM,9 µM,3 µM,3 µM,9 µM,3 µM
